# Screens from PubChem BioAssay.
# In the library only some 22% were active in any assay of this set; here they are far more common.
# CYP2C9 inh: blockers of cytochrome P450 2C9 activity – biochemical, luminescence, ADME assay, primary screen; P11712; CYP2C9 Supersomes, luciferin-H conversion; inhibition, % at 5 µM; 96,000 tested, 20% active; AID 777, 2007;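 active = blocking of liver enzyme CYP2C9 beyond about 50% at 5 µM, limit read from the data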
# CYP2C9 activ: human CYP2C9 activators, primary screen, biochemical, luminescence; Cytochrome P450 2C9 (Homo sapiens), P11712; recombinant CYP2C9, luciferin-H conversion; stronger effect = higher value; factor 1 = untreated enzyme, 0 = blocked; activation factor at 5 µM; 96,000 tested, 1.4% active;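 active = activation factor of 2 or more for CYP2C9 at a 5 µM dose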;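 also: 0 = sulfaphenazole-blocked wells and 1 = vehicle-only wells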
# Measles CPE: compounds protecting cells from measles virus cytopathic effect, primary screen, measles RdRp inhibitor project, single point, MLSMR library, absorbance; Measles virus-infected cells, CPE protection; protection (pct of control), % at 4 µM; 140,000 tested, 1.5% active; in the data active = protection mostly above about 24%, no sharp cut-off; inactive = mostly below about 26%
# CYP2C19 inh: blockers of cytochrome P450 2C19 activity – biochemical, luminescence, ADME assay, primary screen. CYP2C19 Supersomes, luciferin-H EGE luminescence, 30 min. inhibition, % at 5 µM. 96,000 tested, 21% active;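 active = CYP2C19 inhibition above a set limit at 5 µM in the primary screen, cut at about 50% in these data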;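 also: plate controls were negative control wells for no effect and 2.5 mM tranylcypromine positive control for full effect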
# Target sequence (P33261 whole entry, looked up): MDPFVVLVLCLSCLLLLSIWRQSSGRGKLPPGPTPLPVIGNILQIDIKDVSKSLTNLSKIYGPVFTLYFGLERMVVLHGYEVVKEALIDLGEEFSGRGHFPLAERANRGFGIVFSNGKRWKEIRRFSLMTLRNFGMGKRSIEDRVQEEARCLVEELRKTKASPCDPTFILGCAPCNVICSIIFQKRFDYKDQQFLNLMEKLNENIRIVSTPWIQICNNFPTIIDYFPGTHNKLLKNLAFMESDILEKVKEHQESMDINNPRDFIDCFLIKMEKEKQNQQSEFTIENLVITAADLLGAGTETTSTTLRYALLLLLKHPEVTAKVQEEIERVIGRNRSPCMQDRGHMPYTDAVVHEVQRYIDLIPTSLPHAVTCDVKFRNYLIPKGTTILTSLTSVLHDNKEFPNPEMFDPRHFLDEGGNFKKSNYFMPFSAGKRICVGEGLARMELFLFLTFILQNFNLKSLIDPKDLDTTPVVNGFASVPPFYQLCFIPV
# CYP2C19 act: human CYP2C19 activators, primary screen, biochemical, luminescence; Cytochrome P450 2C19 (Homo sapiens), P33261; recombinant CYP2C19, luciferin-H EGE luminescence; stronger effect = higher value; 0 = fully inhibited enzyme, 1 = untreated enzyme; activation factor at 5 µM; 96,000 tested, under 10 active;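 active = activation factor of at least 2 at 5 µM in the primary screen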;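 also: 0 = wells with 2.5 mM tranylcypromine and 1 = vehicle-only wells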
# * marks the source's active call; other numbers are inactive results; . = not tested or not shown.
SMILES,CYP2C9 inh,CYP2C9 activ,Measles CPE,CYP2C19 inh,CYP2C19 act
O=C(CN1CCC(C(=O)c2ccc(Cl)cc2)CC1)Nc1ccc2c(c1)OCCO2,58*,0.4,.,29,0.7
Cn1c(NCc2ccco2)nc2c1c(=O)n(Cc1ccc(Cl)c(Cl)c1)c(=O)n2C,69*,0.3,13,60*,0.4
CCC(C)NC(=O)CSc1nnc(-c2ccncc2)n1-c1ccc(OC)cc1 (stereo unspecified),86*,0.1,12,100*,0
O=C(Nc1ccc2c(c1)OCCO2)C1CCN(S(=O)(=O)c2cccs2)CC1,58*,0.4,18,67*,0.3
OCc1nc2ccccc2n1CCCOc1ccc(Br)cc1,26,0.7,7,49,0.5
C=CCn1c(SCC(=O)Nc2ccccc2)nc2scc(-c3cccs3)c2c1=O,100*,0,4,83*,0.2
CC(C)Sc1nc(N2CCOCC2)c2c(c1C#N)CC(C)(C)N(C)C2,97*,0,23,64*,0.4
CCC(C)NS(=O)(=O)c1ccc(NC(C)=O)cc1 (stereo unspecified),.,.,11,.,.
Cc1ccc2c(c1)N(CCC(=O)NC1CC1)C(=O)C(C)O2 (stereo unspecified),1,1,8,5,0.9
CCCCc1nc(NCc2ccccc2)c(C#N)c2c1COC(C)(C)C2,28,0.7,9,2,1
Cc1cc(NC(=O)CN2CC(C)OC(C)C2)n(-c2nc3ccccc3s2)n1 (stereo unspecified),56*,0.4,11,57*,0.4
CC(=O)c1cccc(NC(=S)NC(=O)c2ccccc2Cl)c1,.,.,5,.,.
Cc1ccc(OCC(=O)NNC(=O)C2CCN(c3ncccn3)CC2)cc1,6,0.9,3,4,1
CCc1ccc(NC(=O)c2cnn(-c3ccccc3)c2C)cc1,.,.,11,.,.
Cc1ccccc1[C@@H]1C(C#N)=C(N)S[C@H]1C(=O)c1ccccc1,98*,0,24,100*,0
Cn1c(-[n+]2c(-c3ccccc3)cc(-c3ccccc3)cc2-c2ccccc2)nc2c([N+](=O)[O-])cccc21,.,.,5,.,.
Cc1nc2ccccc2c2oc(C(=O)Nc3ccc4c(c3)OCCO4)cc12,4,1,5,-2,1
CC(C)C(NS(=O)(=O)c1ccc(Br)s1)C(=O)O (stereo unspecified),-10,1.1,44,-6,1.1
O=C(Cn1cc(C(=O)c2cccs2)c2ccccc21)NC1CCCCC1,72*,0.3,34,55*,0.5
CCn1nc(CC(=O)Nc2nnc(CC(=O)N3CCOCC3)s2)c2ccccc2c1=O,14,0.9,28*,3,1
CCOC(=O)COc1ccc(S(=O)(=O)N2CCN(c3ccc(F)cc3)CC2)cc1,50*,0.5,2,22,0.8
CCOC(=O)c1c(N)ssc1=S,66*,0.3,34,26,0.7
Cc1ccc(-c2nnc(CSc3nnc(COc4cccc5ccccc45)n3-c3ccccc3)o2)cc1,59*,0.4,3,30,0.7
O=c1cc(CSc2nnc(COc3ccccc3)n2-c2ccccc2)c2ccccc2[nH]1,.,.,7,.,.
O=C(O)C1C2CCC(C2)C1C(=O)Nc1nc2ccccc2s1 (stereo unspecified),13,0.9,4,3,1
SMILES,CYP2C9 inh,CYP2C9 activ,Measles CPE,CYP2C19 inh,CYP2C19 act
Cc1nc([N+](=O)[O-])c(Br)n1CC(=O)c1ccc(Br)cc1,54*,0.5,30,18,0.8
Cc1ccc(C(=O)N2CCN(C(=O)c3ccccc3)C2c2ccc(N(C)C)cc2)cc1 (stereo unspecified),.,.,10,.,.
O=C(c1ccc2c(c1)OCO2)N(Cc1cccs1)C1(C(=O)NC2CCCCC2)CCCCC1,.,.,7,.,.
O=C(NC(NC(=S)Nc1ccccc1C(=O)O)C(Cl)(Cl)Cl)c1cccc([N+](=O)[O-])c1 (stereo unspecified),71*,0.3,16,-5,1
CC1(C)CC(=O)C2=C(C1)N(c1ccccc1)C(=O)CC2c1ccsc1 (stereo unspecified),26,0.7,11,88*,0.1
COc1cccc(-c2ccc(C#N)c(SCC(=O)NCCc3ccccc3)n2)c1,.,.,26,.,.
Cc1ccc(OCC(=O)N/N=C\c2ccc(-c3cccc(C(=O)O)c3)o2)c(C)c1,.,.,4,.,.
CC(=O)Nc1ccc(-c2nnc(SCc3ccccc3C#N)n2C)cc1,2,1,24*,-16,1.2
O=C(O)c1cc(C(F)(F)F)nc2ccccc12,.,.,6,.,.
O=C1C2CC=CCC2C(=O)N1c1ccc(OCC(O)Cn2nnc3ccccc32)cc1 (stereo unspecified),40,0.6,7,16,0.8
CC1(C)CC2CC(C)(CN2C(=O)CCCN2C(=O)c3ccccc3C2=O)C1 (stereo unspecified),8,0.9,42,86*,0.1
CCOC(=O)N1CCN(C(=O)c2csc3c2CCCCC3)CC1,76*,0.2,16,55*,0.4
CC1CCN(C(=O)CSc2nnc(Cc3cccn3C)n2-c2ccc(F)cc2)CC1,47,0.5,17,36,0.6
COC(=O)C(NC(=O)c1ccc(F)cc1)(Nc1nc(C)cs1)C(F)(F)F (stereo unspecified),-4,1,14,37,0.6
COc1ccc(S(=O)(=O)N2CCN(Cc3c[nH]c4ccccc34)CC2)cc1,-1,1,12,52*,0.5
CCCCNS(=O)(=O)c1ccc(NS(=O)(=O)c2c(C)cc(C)cc2C)cc1,98*,0,15,85*,0.2
COc1ccc(S(=O)(=O)NCC(c2cccnc2)N2CCN(c3ccc(F)cc3)CC2)cc1C (stereo unspecified),.,.,22,.,.
C=CCn1c(NCc2ccccc2)nc2ccccc21,-1,1,12,35,0.6
N#Cc1nc(Cc2ccccc2)oc1N1CCN(c2ccccc2)CC1,38,0.6,3,32,0.7
CC(=O)Oc1ccc2c(c1)Oc1cc(OC(C)=O)ccc1C21OC(=O)c2ccccc21,.,.,12,.,.
COc1cc(/C=N/N(C)c2ccccc2)cc(Cl)c1O,58*,0.4,4,52*,0.5
Cc1ccc(CCNC(=O)CN2C(=O)COc3ccccc32)cc1,59*,0.4,16,89*,0.1
CN(Cc1ccco1)C(=O)C(Cc1ccccc1)NS(=O)(=O)c1ccc2c(c1)CCC(=O)N2 (stereo unspecified),71*,0.3,8,56*,0.4
COc1cccc(OC)c1C(=O)OCC(=O)Nc1ccc(OC(F)(F)F)cc1,99*,0,9,75*,0.2
CC(=O)Nc1ccc(S(=O)(=O)Nc2nc3ccccc3nc2N2CCCCCC2)cc1,70*,0.3,8,23,0.8
